{"source": "PubChem BioAssay (NCI)", "note": "This is part of a sample that, as a whole, favours compounds with a hit. Of some 79,000 tested, about 15% had one in any assay. Active and inactive are the calls of the source. Cut-off read from the data, not from the text of the source: active = growth inhibition above about 70%; inactive = the rest."}
{"test": "NCI Yeast Anticancer Drug Screen. Data for the cln2 rad14 strain (AID 165);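 note: 0% = growth equal to vehicle treated cultures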", "details": "S. cerevisiae cln2 rad14 strain, at 50.0 µM, active compounds read high", "method_in_brief": "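Yeast strain cln2 rad14, bearing defects in cell cycle control and DNA repair, serves as the test system; values reflect growth inhibition compared with vehicle.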"}
{"smiles": "CSC(=S)n1nc(-c2ccccc2)c(N=Nc2ccc(Br)cc2)c1-c1ccccc1", "growth inhibition": "49.9% (inactive)"}
{"smiles": "COc1ccc([N+](=O)[O-])cc1Nc1c2ccccc2nc2ccccc12", "growth inhibition": "37.5% (inactive)"}
{"smiles": "C=CCN1/C(=C/C=C\\c2sc3ccccc3[n+]2CC=C)Sc2ccccc21", "growth inhibition": "93.5% (active)"}
{"smiles": "COc1ccc(/C=C/C(C(=O)O)C(=O)O)cc1", "growth inhibition": "44.4% (inactive)"}
{"smiles": "CN(C)C(=O)c1cc(Br)cc(-c2ccccc2)c1O", "growth inhibition": "38.6% (inactive)"}
{"smiles": "Cc1cc(N=[N+]=[N-])c2cc(C3CCCCC3)ccc2n1", "growth inhibition": "90.3% (active)"}
{"smiles": "[Cu+2].[O-]/N=C/c1cccc(O)c1[O-].[O-]/N=C/c1cccc(O)c1[O-]", "growth inhibition": "94.8% (active)"}
{"smiles": "c1ccc(Cn2nnc(-c3ccccc3)c2-c2ccccc2)cc1", "growth inhibition": "87.8% (active)"}
{"smiles": "CCOc1ccc2nc(Cl)sc2c1", "growth inhibition": "94% (active)"}
{"smiles": "CCOC(=O)c1sc2c(c1O)c(=O)n(-c1ccccc1)c(=S)n2-c1ccccc1", "growth inhibition": "85.3% (active)"}
{"smiles": "O=C(O)c1c[nH]c2cc(Cl)ccc2c1=O", "growth inhibition": "90.9% (active)"}
{"smiles": "Cc1cc2c(cc1O)CC[C@@H]1[C@@H]2CC[C@]2(C)[C@@H](O)CC[C@@H]12", "growth inhibition": "50.2% (inactive)"}
{"smiles": "NC(=O)NOCC1NC(=O)NC1=O", "note": "(configuration not stated)", "growth inhibition": "-11.1% (inactive)"}
{"smiles": "CCOC(=O)c1cnc2cc3cccccc3n2c1=O", "growth inhibition": "54.9% (inactive)"}
{"smiles": "CC(CO)CCC(=O)C(C)C1C(=O)CC2CC3CC(O)CCC3(C)CC21C", "note": "(configuration not stated)", "growth inhibition": "95.1% (active)"}
{"smiles": "N#CSC#Cc1ccc(C#CSC#N)cc1", "growth inhibition": "87.5% (active)"}
{"smiles": "CCS/C(SC)=C(/c1ccccc1)[P+](c1ccccc1)(c1ccccc1)c1ccccc1", "growth inhibition": "91.5% (active)"}
{"test": "NCI Yeast Anticancer Drug Screen. Data for the bub3 strain (AID 167)", "details": "S. cerevisiae bub3 mutant strain, at 5.0 µM (retest, dose inferred, filed as 0.5), active compounds read high", "method_in_brief": "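Mutant yeast screening strain plus compound; vehicle-treated cultures serve as the 0% inhibition reference.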"}
{"smiles": "CCSC1(SCC)C(=O)OC2=C(CCCC2)C1N1CCOCC1", "note": "(configuration not stated)", "growth inhibition": "-4% (inactive)"}
{"smiles": "NC(=O)C(CCc1cccc2ccccc12)c1ccccc1", "note": "(configuration not stated)", "growth inhibition": "-2% (inactive)"}
{"smiles": "NC(CCCCCC(N)C(=O)O)C(=O)O", "note": "(configuration not stated)", "growth inhibition": "-67% (inactive)"}
{"smiles": "CN(C)CC(CN(C)C)C(=O)C1CCCCC1", "growth inhibition": "7% (inactive)"}
{"smiles": "O=C1/C(=C/c2ccc([N+](=O)[O-])cc2)Sc2scc(-c3cccc([N+](=O)[O-])c3)[n+]21", "growth inhibition": "99% (active)"}
{"smiles": "CC(C)(C)c1cc(C(P(=O)(c2ccccc2)c2ccccc2)P(=O)(c2ccccc2)c2ccccc2)cc(C(C)(C)C)c1O", "growth inhibition": "-4% (inactive)"}
{"smiles": "COC(=O)c1cc(=O)n(-c2ccccc2C(F)(F)F)c(SC)n1", "growth inhibition": "7% (inactive)"}
{"smiles": "CSC(SC)=C1C(=O)NC(Cc2ccccc2)C1=O", "note": "(configuration not stated)", "growth inhibition": "1% (inactive)"}
{"smiles": "c1ccc(C(c2ccccc2)c2ccc3ccccc3n2)cc1", "growth inhibition": "23% (inactive)"}
{"smiles": "CN(C)c1nc(N(C)C)nc([N+](C)(C)C)n1", "growth inhibition": "0% (inactive)"}
{"smiles": "CCCNC(=S)N/N=C(/C)c1nccc2ccccc12", "growth inhibition": "0% (inactive)"}
{"smiles": "OC(CN1CCc2ccccc2C1)c1ccc2ccccc2c1", "note": "(configuration not stated)", "growth inhibition": "36% (inactive)"}
{"smiles": "Nc1nc(N)c2nc(CNc3ccc(C(=O)NC(CCC(=O)O)C(=O)O)cc3)ccc2n1", "note": "(configuration not stated)", "growth inhibition": "7% (inactive)"}
{"smiles": "O=c1c2ccccc2c2ccccc2n1O", "growth inhibition": "88% (active)"}
{"smiles": "CC(=O)N1c2ccccc2Sc2ccc3ccc(C(=O)CCl)cc3c21", "growth inhibition": "93% (active)"}
{"smiles": "CC(NNC(=S)N1CC2CCC(CC2)C1)c1nccc2ccccc12", "note": "(configuration not stated)", "growth inhibition": "97% (active)"}
{"smiles": "O=C1O/C(=C(\\Cc2ccccc2)c2ccccc2)N(c2ccccc2)C1=O", "growth inhibition": "0% (inactive)"}
{"smiles": "S=c1sc2ccccc2n1C=Nc1ccccc1", "growth inhibition": "-1% (inactive)"}
{"smiles": "CSc1nc(NC2OC(CO)C(O)C(O)C2O)c(Cl)c(=O)[nH]1", "note": "(configuration not stated)", "growth inhibition": "-1% (inactive)"}
{"smiles": "C=CCN1/C(=C\\C=C\\c2ccc3cc(C)ccc3[n+]2CC=C)C=Cc2cc(C)ccc21", "growth inhibition": "83% (active)"}
{"smiles": "S=c1[nH]nc(SCc2ccc(Cl)c(Cl)c2)c2[nH]cnc12", "growth inhibition": "-8% (inactive)"}
{"smiles": "Nc1ccc(C(=O)/C=C/c2ccccn2)cc1", "growth inhibition": "-1% (inactive)"}
{"smiles": "CCOC(=O)C(C(=O)O)(C(c1ccccc1)c1ccccc1)C(c1ccccc1)c1ccccc1", "growth inhibition": "98% (active)"}
{"smiles": "CSC(=S)n1nc(-c2ccccc2)c(N=Nc2ccc(Br)cc2)c1-c1ccccc1", "growth inhibition": "13% (inactive)"}
{"smiles": "COc1ccc([N+](=O)[O-])cc1Nc1c2ccccc2nc2ccccc12", "growth inhibition": "-1% (inactive)"}
{"smiles": "C=CCN1/C(=C/C=C\\c2sc3ccccc3[n+]2CC=C)Sc2ccccc21", "growth inhibition": "98% (active)"}
{"smiles": "COc1ccc(/C=C/C(C(=O)O)C(=O)O)cc1", "growth inhibition": "14% (inactive)"}
{"smiles": "CN(C)C(=O)c1cc(Br)cc(-c2ccccc2)c1O", "growth inhibition": "1% (inactive)"}
{"smiles": "Cc1cc(N=[N+]=[N-])c2cc(C3CCCCC3)ccc2n1", "growth inhibition": "0% (inactive)"}
{"smiles": "[Cu+2].[O-]/N=C/c1cccc(O)c1[O-].[O-]/N=C/c1cccc(O)c1[O-]", "growth inhibition": "-20% (inactive)"}
